Assay outcomes deposited in PubChem BioAssay by National Center for Advancing Translational Sciences (NCATS).
This is a sample that favours compounds with a hit; in the whole collection about 11% have one here.
ALDH1A1 block – qHTS Assay for Inhibitors of Aldehyde Dehydrogenase 1 (ALDH1A1); Aldehyde dehydrogenase 1A1 (Homo sapiens), P00352; Purified ALDH1A1, NADH fluorescence, propionaldehyde substrate; Potency, µM (top dose mostly 75.3 µM), most hits filed as inhibitors; 220,000 compounds, 7.3% hits; AID 1030, 2008
HPGD block – qHTS Assay for Inhibitors of HPGD (15-Hydroxyprostaglandin Dehydrogenase). 15-hydroxyprostaglandin dehydrogenase [NAD(+)] (Homo sapiens), P15428. purified HPGD, NADH fluorescence kinetic, PGE2 substrate. Potency, µM, usual class: inhibitors. 150,000 compounds, 4.3% hits
Target sequence (P15428 whole entry, looked up): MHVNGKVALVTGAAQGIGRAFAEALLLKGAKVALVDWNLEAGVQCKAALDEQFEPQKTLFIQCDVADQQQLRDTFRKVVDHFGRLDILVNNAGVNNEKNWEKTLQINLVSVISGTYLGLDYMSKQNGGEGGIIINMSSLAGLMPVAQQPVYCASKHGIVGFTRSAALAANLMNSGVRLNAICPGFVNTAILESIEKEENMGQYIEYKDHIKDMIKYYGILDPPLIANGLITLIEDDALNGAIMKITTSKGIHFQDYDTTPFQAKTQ
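20 nM HPGD preincubated 15 min at room temperature with compound in 50 mM Tris-HCl pH 8, 0.01% Tween 20. Started with 1 mM NAD+ and 30 uM prostaglandin E2; NADH fluorescence (360/450 nm) read 5 times over 30-s intervals, last minus first.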
PNC inhibitor – High Content Assay for Compounds that inhibit the Assembly of the Perinucleolar Compartment; PC3M PTB-GFP, PNC prevalence imaging, 16 h; hits give low values; activity change (PNC), negative = inhibition, % at 10 µM; 140,000 compounds, 3.1% hits;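 active = readout at or below -70, meaning at least 70% loss of cells showing the perinucleolar compartment, a nuclear body marking cancer cells; inconclusive = readout between -30 and a set limit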
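Compounds are pinned in duplicate onto adhered PC3M cells stably expressing GFP-tagged PTB and incubated 16 h at 37 C. Cells are then fixed, nuclei stained with Hoechst, and PNC-positive cells counted.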
A number is an active result; [ ] = remark or other dose. Unless noted, calls come from the whole dose curve; as a rule, active = well fitted inhibition curve with a large enough effect (not every such curve was filed as active); inconclusive = small, poorly fitted or top-dose-only effect, or another doubt; inactive = no such curve, though single readings can be large or run the other way.

What do the screens show for `N#CC(=C=[N-])c1nc2ccccc2nc1-[n+]1cccc(NC(=O)c2ccc(F)cc2)c1`?
ALDH1A1 block: inactive

Results for CC(C)(C)N1C(=O)c2ccc(C(=O)O)cc2C1=O ?
ALDH1A1 block: inactive; HPGD block: inactive; PNC inhibitor: inactive

How did CSc1ccccc1C(=O)NCc1ccc(C)cc1 do in these assays?
ALDH1A1 block: inactive

How did Cc1ccc(-n2c(Cc3cccn3C)nnc2SCC(=O)Nc2nnc(C)s2)cc1 do in these assays?
ALDH1A1 block: inactive; HPGD block: inactive; PNC inhibitor: inactive

What do the screens show for `CCN(CC)C(=O)c1c(Cl)nc(C)c([N+](=O)[O-])c1C`?
ALDH1A1 block: inactive; HPGD block: inactive; PNC inhibitor: inactive

How did COc1ccc2nc(SCC(=O)N3CCCCCC3)c(C#N)cc2c1 do in these assays?
ALDH1A1 block: 13µM; HPGD block: inconclusive; PNC inhibitor: inactive

How did COc1ccc(Cn2nnnc2CN2CCOCC2)cc1 do in these assays?
ALDH1A1 block: inactive; HPGD block: inactive; PNC inhibitor: inactive

How did CC(=O)Nc1cc(C(C)(C)C)c(O)c(C(C)(C)C)c1 do in these assays?
ALDH1A1 block: 11µM; HPGD block: inactive; PNC inhibitor: inconclusive

How did COc1cc(/C=C/C(=O)OCC(=O)NC(=O)NC(C)C)ccc1OCC#N do in these assays?
ALDH1A1 block: inconclusive; HPGD block: inconclusive; PNC inhibitor: -85.1

How did O=C(Nc1ccc(CN2CCOCC2)cc1)c1ccc(-c2ccc(Cl)cc2Cl)o1 do in these assays?
ALDH1A1 block: 10µM

What do the screens show for `COc1ccc(-c2cc(=O)c3c(O)c(OC)c(O)cc3o2)cc1`?
ALDH1A1 block: inactive

Results for Cn1cc([N+](=O)[O-])c(C(=O)Nc2nccs2)n1 ?
ALDH1A1 block: inactive

What do the screens show for `COc1ccc(C2C(C(C)=O)=C(O)C(=O)N2CCCn2ccnc2)cc1` (configuration not stated)?
ALDH1A1 block: inactive; HPGD block: inactive; PNC inhibitor: inactive

Results for NC(C(=O)O)C(O)C(=O)O (configuration not stated) ?
ALDH1A1 block: inactive; HPGD block: inactive

How did CCOc1cccc(NC(=O)C2CC(=O)N(c3ccc(F)cc3)C2)c1 (configuration not stated) do in these assays?
ALDH1A1 block: inactive

How did CCOC(=O)c1ccc(N2C(=O)CC(N3CCN(C(=O)c4ccco4)CC3)C2=O)cc1 (configuration not stated) do in these assays?
ALDH1A1 block: inconclusive; HPGD block: inactive; PNC inhibitor: inactive

What do the screens show for `CCCN(CC(=O)Nc1ccc(Cl)cc1Cl)C(=O)/C=C/c1ccco1`?
ALDH1A1 block: 0.22µM; HPGD block: inactive; PNC inhibitor: inconclusive

What do the screens show for `Cc1cc(-c2nn3c(-c4ccccc4)nnc3s2)c2ccccc2n1`?
ALDH1A1 block: 8.91µM; HPGD block: 14.1µM; PNC inhibitor: inconclusive

Results for CN(C)S(=O)(=O)c1ccc(NS(=O)(=O)/C=C/c2ccccc2)cc1 ?
ALDH1A1 block: inconclusive; HPGD block: inactive; PNC inhibitor: inactive

Results for O=C1NCC(O)=C1C=Nc1ccccc1O ?
ALDH1A1 block: inactive

Results for CCOCCn1c(SCCc2ccccc2)nc2c1c(=O)[nH]c(=O)n2C ?
ALDH1A1 block: inconclusive; HPGD block: inactive; PNC inhibitor: inactive

What do the screens show for `CCOC(=O)c1[nH]c(C)c(C)c1C`?
ALDH1A1 block: inactive; HPGD block: inactive; PNC inhibitor: inactive

How did CC(CCc1nc2ccccc2s1)(c1ccc(O)cc1)c1ccc(O)cc1 do in these assays?
ALDH1A1 block: inactive[13.5 µM]; HPGD block: inconclusive

Results for Cc1nc(N2CCOCC2)sc1C=O ?
ALDH1A1 block: inactive

What do the screens show for `CC(=O)NC(=S)Nc1sc2c(c1C#N)CCCCC2`?
ALDH1A1 block: 1.4µM; PNC inhibitor: -115

What do the screens show for `Cc1nc(-c2cccc(NS(=O)(=O)c3cccc4ccccc34)c2)cs1`?
ALDH1A1 block: inactive; HPGD block: inactive; PNC inhibitor: inactive

How did CC1CCCCN1C(=O)CSc1nc(C2CC2)nc2c1cnn2-c1ccccc1 (configuration not stated) do in these assays?
ALDH1A1 block: 11.2µM; HPGD block: inconclusive; PNC inhibitor: inactive

Results for COc1ccccc1-c1nnc(SCC(=O)O)n1-c1ccc(C)cc1 ?
ALDH1A1 block: inactive

What do the screens show for `Cc1cc(C)nc(SCc2nnc(SCC(=O)Nc3nc(-c4ccccc4)cs3)n2C)n1`?
ALDH1A1 block: inactive; HPGD block: inactive; PNC inhibitor: inactive

What do the screens show for `CC(C)CO/N=C1/C[C@@H](O)[C@@H](O)[C@@H]2[C@@H]3C(=O)N(Cc4ccc5c(c4)OCO5)C(=O)[C@H]3CC[C@@H]12`?
ALDH1A1 block: inactive[13.5 µM]

What do the screens show for `CC(C)CN(C)Cc1c(C(=O)N2CCc3ccccc3C2)nc2ccc(Cl)cn12`?
ALDH1A1 block: 7.94µM

How did COc1cc(C(=O)OCC(=O)N(C)Cc2ccccc2)cc(OC)c1OC do in these assays?
ALDH1A1 block: inactive; HPGD block: inactive; PNC inhibitor: -100

Results for Cc1ccnc2nc(C(=O)Nc3ccc4c(c3)OCO4)nn12 ?
ALDH1A1 block: inactive; HPGD block: inactive; PNC inhibitor: inactive
